The values that follow come from publication PMC7819943, “Rice protein-binding microarrays: a tool to detect cis-acting elements near promoter regions in rice”.

The full ranking holds about 68,000 sequences; the median of “fluorescence intensity (a.u.)” is about 9,100, and the highest 2% start at about 16,000. This excerpt belongs to a sample that is enriched for the highest values.

Sequence of OsWRKY34 (Q0JBA9 entry or part of it): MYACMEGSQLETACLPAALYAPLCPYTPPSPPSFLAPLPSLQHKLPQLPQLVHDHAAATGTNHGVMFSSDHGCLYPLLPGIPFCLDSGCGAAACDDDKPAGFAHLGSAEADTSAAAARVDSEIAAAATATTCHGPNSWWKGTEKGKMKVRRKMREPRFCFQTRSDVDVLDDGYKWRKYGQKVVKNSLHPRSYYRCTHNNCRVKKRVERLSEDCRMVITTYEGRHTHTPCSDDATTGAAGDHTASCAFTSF

This assay concerns the target OsWRKY34 (Oryza sativa, UniProt Q0JBA9 1-250). The assay is described as follows: protein-binding microarray (RPBM); PBS, 2% BSA, 51.3 ng/ul salmon testes DNA, 50 uM zinc acetate, 200 nM TF, 25 C, 1 h; high values mean tight binding. The note with it: protein: recombinant; tags: N-terminal polyhistidine and DsRed monomer fusion (pET32a); label: CyDye5-dUTP incorporated in the synthesized complementary strand; 3' TTTTT single-stranded linker to array surface; dsDNA, one strand shown. A digest of the protocol:
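Transcription factors were made in E. coli BL21-CodonPlus as N-terminal fusions to a polyhistidine tag and DsRed, then purified on Ni–NTA. After primer extension with Cy5-dUTP and blocking with 2% BSA, a custom Agilent array was exposed for 1 h at 25 °C to 200 nM protein in PBS, 2% BSA, salmon testes DNA and 50 µM zinc acetate. Washed arrays were scanned on an Axon 4000B, and the binding signal is per-feature fluorescence intensity in arbitrary units.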
On to “TTTTTGTTTTTTAATTGTGGAGTTTGGGAGGAGGAGGGGACGGAGTCACCTAGTGCAG”, for which the binding signal is 9870 fluorescence intensity (a.u.).
With “CAGCCACCTCTCCATCTTCTGTCCGTTCACCTCTCCGTAACGGAGTCACCTAGTGCAG” the figure was 12600 fluorescence intensity (a.u.).
For “TGTGCCTGCCGACTCGCCCACGCAACTCCGACTCTTTCCTCGGAGTCACCTAGTGCAG” the value was 13500 fluorescence intensity (a.u.).
With “TGCGTTTCCCGTCAGCCCTGTCACGCCGCCGCCGGTCGCCCGGAGTCACCTAGTGCAG” the figure was 12000 fluorescence intensity (a.u.); with “GACTTTTTAGCACATTTTTGACCGTTCATCTTATTCAAAACGGAGTCACCTAGTGCAG”, 8780 fluorescence intensity (a.u.).
With “GGCCACGCCCGCCTCCGCGATCGTCCTCGCCGGCGACTGCCGGAGTCACCTAGTGCAG”, the binding signal is 8410 fluorescence intensity (a.u.).
With “ACACCATTGACTTTTTAGCATATGTTTAACCGTTTGTCTTCGGAGTCACCTAGTGCAG” the figure was 13900 fluorescence intensity (a.u.); with “GTCCCATCACCTTATTTCTCATTTTGATTTACTTTTATCTCGGAGTCACCTAGTGCAG”, 9330 fluorescence intensity (a.u.).
For “CTTCTTATCTCCCATATCTTAGGGTGTGTTTCGTTTTATGCGGAGTCACCTAGTGCAG” the value was 8050 fluorescence intensity (a.u.); for “AATGCAACCATTAAGTTGTCGTTTAGTTGACTTTGTCTACCGGAGTCACCTAGTGCAG”, 8690 fluorescence intensity (a.u.).
As for “ACCCGCACACCGTCCCGTGCCAGCTGCCTCGCCACCGTTCCGGAGTCACCTAGTGCAG”, the binding signal was 11900 fluorescence intensity (a.u.).
For “AGCTATATTACTCACCTTCTCTCTTTAAGCCTGTCTAGTACGGAGTCACCTAGTGCAG” the value was 10300 fluorescence intensity (a.u.); for “TGTTGTGTGTTAGTTGTGGTGGTAGCATTTTTTCCTGGTACGGAGTCACCTAGTGCAG”, 13000 fluorescence intensity (a.u.).
With “GTGAGGGTGTGGTTACAGTGGGTTGGTTTTTTTTCTCCCCCGGAGTCACCTAGTGCAG” the figure was 11800 fluorescence intensity (a.u.); with “ATGAGTTCCCAACCGCCACTTACATTAAGTACCACACTCCCGGAGTCACCTAGTGCAG”, 8660 fluorescence intensity (a.u.); with “CCCCTATTTAGCCGCGCCATTTTCCCCTCGCTAGCTGTGTCGGAGTCACCTAGTGCAG”, 8400 fluorescence intensity (a.u.).
With “TTTTCGTCTATTTTATTACTGTTGCTTGCCTACAATTCTCCGGAGTCACCTAGTGCAG” the figure was 13500 fluorescence intensity (a.u.); with “GTTTGTGGTTCAGTTTTTGTCCCCATGGGTCTCTTAGCGGCGGAGTCACCTAGTGCAG”, 9120 fluorescence intensity (a.u.).
Consider “TCGGTGGGTGCCGGGCGGAGCGGTTTTTGAGGGAGGGGTCCGGAGTCACCTAGTGCAG”, for which the binding signal is 17600 fluorescence intensity (a.u.).
For the sequence “TATTTTTAAAAAAGTCAACGGCGTCTTGTGGGATGGAGGGCGGAGTCACCTAGTGCAG”, the binding signal is 21300 fluorescence intensity (a.u.).
For “AAACAGGTCACTACTATCCTCCATATATATATATTTTAGACGGAGTCACCTAGTGCAG”, the binding signal is 9110 fluorescence intensity (a.u.).
With “TTTTTTTTTCTTTTGGGGCGGAAGGAGTAGTATGGAGTTTCGGAGTCACCTAGTGCAG” the figure was 12300 fluorescence intensity (a.u.); with “TCTTATATGTTATGCAAGTATGTTTCTATCTCGTATCTTCCGGAGTCACCTAGTGCAG”, 16500 fluorescence intensity (a.u.); with “CGACGAGCGAGAGGTAGGTGAGAGAGAGACGGGCGGCGAACGGAGTCACCTAGTGCAG”, 65100 fluorescence intensity (a.u.).
With “ATGCCGTTGACTTTTTAAAATATATTTGACCATTTCCTATCGGAGTCACCTAGTGCAG” the figure was 21700 fluorescence intensity (a.u.); with “CTCGTCATTGTTCCCATGTTTTTCTATTTCATTTCTAATTCGGAGTCACCTAGTGCAG”, 9350 fluorescence intensity (a.u.).
As for “TCCCCACCTGTCAGTACTTATGTTTTGACTTTTTGACCCACGGAGTCACCTAGTGCAG”, the binding signal is 14300 fluorescence intensity (a.u.).
For “CGTTGACTTTTTATCAAATGTTTGACCGTTCGTCTTATTTCGGAGTCACCTAGTGCAG” the value was 28900 fluorescence intensity (a.u.); for “TCCGGGCTGGGTGGGTGGGGTGGGGATGGAGCTTGCCTGGCGGAGTCACCTAGTGCAG”, 24100 fluorescence intensity (a.u.); for “TATCGTCCGGTGCTCCTCGTCCATGTCAACAGCTACCATACGGAGTCACCTAGTGCAG”, 9850 fluorescence intensity (a.u.).
For “GTTTTGAAAGGTATTGTTGGGTAGTAATAGGCTTCATCTTCGGAGTCACCTAGTGCAG” the value was 10200 fluorescence intensity (a.u.); for “GCGGGGTTCGTGGTGTGTGCGTGTGCGTCTCTCTCTGTCTCGGAGTCACCTAGTGCAG”, 21100 fluorescence intensity (a.u.); for “GGAGGAGGTGGCGGCGGAGGGGTTGGTGGTGGAGGTGGTCCGGAGTCACCTAGTGCAG”, 20800 fluorescence intensity (a.u.).
For “ATCACCGTCCCCGCTGCCGCCACCCGCCACTGCCGCAGCGCGGAGTCACCTAGTGCAG” the value was 10800 fluorescence intensity (a.u.); for “ACAACTGACTTACCCTTTCTGACTTGCAGATCAATTTGTCCGGAGTCACCTAGTGCAG”, 9050 fluorescence intensity (a.u.).
As for “CCTGTGCGTGGTCGGGTTAATTTGTCAGTCTGTCACTTACCGGAGTCACCTAGTGCAG”, the binding signal is 10200 fluorescence intensity (a.u.).
With “GCACGCATGCAGTTCCTTGACCAATTCTCACATCAACCACCGGAGTCACCTAGTGCAG” the figure was 9100 fluorescence intensity (a.u.); with “GTGGGCGTGGGCCCCGCGTCCTGTGGTGGTGGTGGGTGCTCGGAGTCACCTAGTGCAG”, 9200 fluorescence intensity (a.u.).
With “ATTGGGTTCTTGGAGCTGTTGGATTGGGTTTTTTTGGGAGCGGAGTCACCTAGTGCAG” the figure was 9180 fluorescence intensity (a.u.); with “ATTTATTTTGGGATGGGGAGGGAGACAACTACAGTGTTTCCGGAGTCACCTAGTGCAG”, 18200 fluorescence intensity (a.u.).
As to “TGGCTCCGCCACGTCCTCGTCGCCTGGAACTCGCTCGTCTCGGAGTCACCTAGTGCAG”, the binding signal was 8680 fluorescence intensity (a.u.).
Regarding “GCTTTGTTCTGATTCCTTCACAGTTATTTGATATTTTCCTCGGAGTCACCTAGTGCAG”, the binding signal was 8710 fluorescence intensity (a.u.).
